The whole screen tested about 52,000 compounds, of which about 4,300 (8.3%) were called active. Only a selection was taken, and actives are over-represented in it overall. A number with no mark means an inactive call. No stated cut-off is given here; in the data, active means survival mostly below about 52% (no sharp cut-off); inactive means mostly above about 56%.
Test system: DeltatarO mutant
Assay: S. aureus survival, RN4220 and DeltatarO strains – OD600, teichoic acid synthesis inhibitors, primary screen (AID 463173)
Conditions: S. aureus RN4220 wild type/DeltatarO growth, OD600, 18 h, hits give low values, screened at 18.75 µg/mL (by protocol)

Point of comparison: `CCCCCc1ccc(-c2ccc(C(=O)Oc3ccc(C(=O)OC)cc3)cc2)nc1`, survival 71%. Against it:
- CCCNC(=O)c1cnc2sc(N3CCCCC3)nn2c1=O — higher, 99%
- O=C(NCc1cccc(Cl)c1)c1cc2c(s1)-c1ccccc1SC2 — lower, 64%
- COc1cccc(C2c3c(-c4ccccc4O)n[nH]c3C(=O)N2Cc2cccnc2)c1 (configuration not stated) — higher, 84%
- COc1cc(C2c3c(-c4ccccc4O)n[nH]c3C(=O)N2Cc2ccncc2)ccc1O (configuration not stated) — higher, 90%
- CC(CNC(=O)c1ccc(CSc2nc3ccncc3n2Cc2ccccc2)cc1)c1ccccc1 (configuration not stated) — higher, 78%
- CS(=O)(=O)NCc1ccc2c(c1)OCO2 — higher, 92%
- COc1ccc(CNC(=O)c2ccc3c(c2)N(Cc2ccccc2)C(=O)c2ccccc2S3(=O)=O)cc1 — higher, 83%
- COc1ccc(CNc2ccc(C)c(C)c2)c(OC)c1OC — higher, 93%
- Cc1ccc2c(c1)N(C(=O)N1CCC(C(=O)NC3CCCCCC3)CC1)CC(C)O2 (configuration not stated) — higher, 72%
- Cc1c(/C=C(\C#N)C(=O)Nc2cccc(Cl)c2)c2ccccc2n1Cc1ccccc1Cl — higher, 123%
- Nc1c(S(=O)(=O)Cc2ccccc2)sc2nc3c(cc12)CCCC3 — lower, 49%
- Cc1nnnn1CCC(=O)NC(C)c1ccccc1 (configuration not stated) — higher, 84%
- Cc1cc(C)nc(N(C#N)Cc2ccccc2)n1 — higher, 100%
- Cc1cc(C)cc(-n2c(SCC(=O)Nc3ccccc3)nc3c(oc4ccccc43)c2=O)c1 — higher, 101%
- CCOC(=O)c1ccc(-c2ccc(/C=C(\C#N)C(=O)Nc3ccc(OCC)cc3)o2)cc1 — lower, 60%
- N#C/C(=C\c1ccc(-c2ccccc2)o1)C(=O)Nc1ccccc1 — higher, 90%
- Cc1ccc(NC(=O)/C(C#N)=C/c2ccc(C)o2)cc1 — higher, 79%
- CCC(C)OC(=O)/C(C#N)=C\c1ccc(-c2cccc(C(F)(F)F)c2)o1 (configuration not stated) — lower, 64%
- COc1ccc(NC(=O)/C(C#N)=C/c2ccc(C)o2)cc1 — higher, 77%
- CCOC(=O)/C(C#N)=C\c1ccc(-c2cccc(C(F)(F)F)c2)o1 — higher, 84%
- CCNC1CC(=O)N(c2ccc(C(=O)OCC)cc2)C1=O (configuration not stated) — higher, 112%
- CCOC(=O)C(C)Nc1ncnc2onc(C)c12 (configuration not stated) — lower, 53%
- CCN(C(=O)Cn1c(=O)n(Cc2ccccc2)c(=O)c2c1c1cc(OC)ccc1n2C)c1ccccc1 — higher, 84%
- COc1ccc(Cl)cc1NC(=O)CSc1nc2c([nH]c3ccccc32)c(=O)n1-c1ccccc1 — higher, 81%
- NNC(=O)CNC(=O)c1cccs1 — higher, 79%
- COc1ccccc1/C=C/C(=O)N1CCC(C(N)=O)CC1 — higher, 99%
- COC(=O)c1ccc(NC(=O)CSc2ccc(-c3cccs3)nn2)cc1 — higher, 85%
- COc1ccccc1OCC(=O)Nc1c(C(=O)c2ccc(C)cc2)oc2ccccc12 — higher, 82%
- Cc1ccc(C)c(NC(=O)CSc2nnc3[nH]c(=O)cc(-c4ccccc4)n23)c1 — higher, 105%
- COc1cc(NS(=O)(=O)c2ccc3[nH]c4c(c3c2)CCCCCC4)cc(OC)c1 — lower, 64%
- COc1ccc(NS(=O)(=O)c2ccc3[nH]c4c(c3c2)CCCCC4)cc1 — higher, 117%
- Cc1ccc(NS(=O)(=O)c2ccc3[nH]c4c(c3c2)CCCCCC4)cc1Cl — higher, 72%
- CC(=O)c1ccc(NS(=O)(=O)c2ccc3[nH]c4c(c3c2)CCCC4)cc1 — higher, 83%
- O=S(=O)(NCc1ccc(F)cc1)c1ccc2[nH]c3c(c2c1)CCCCC3 — lower, 61%
- COC(=O)c1ccc(NS(=O)(=O)c2ccc3[nH]c4c(c3c2)CCCCC4)cc1 — higher, 91%
- Cc1ccc(CNS(=O)(=O)c2ccc3[nH]c4c(c3c2)CCCC4)cc1 — higher, 84%
- Cc1ccc(NS(=O)(=O)c2ccc3[nH]c4c(c3c2)CCCCCC4)cc1 — higher, 84%
- Cc1ccc(N2C(=O)CCSC23C(=O)N(Cc2ccc(F)cc2)c2ccccc23)cc1 (configuration not stated) — higher, 90%
- CCCCNC(=O)CC1N=C2c3ccccc3N=C(SCC(=O)NCc3ccccc3Cl)N2C1=O (configuration not stated) — higher, 72%
- O=c1c2cc3c(cc2n(Cc2cccc(Cl)c2)c(=O)n1Cc1nc(-c2ccccc2)no1)OCO3 — lower, 61%
- O=C(CCCn1c(=O)[nH]c2ccccc2c1=O)NCc1ccccc1Cl — higher, 123%
- COc1ccc(CNC(=O)CSc2ncc(S(=O)(=O)c3ccc(C)c(Cl)c3)c(=O)[nH]2)cc1 — higher, 80%
- Cc1ccc(C)c(N2CCN(S(=O)(=O)c3ccc4[nH]c5c(c4c3)CCCCC5)CC2)c1 — higher, 80%
- Cc1ccc(N2CCN(S(=O)(=O)c3ccc4[nH]c5c(c4c3)CCCCC5)CC2)c(C)c1 — higher, 102%
- COCCNc1oc(-c2ccc(OC)cc2)nc1C#N — lower, 54%
- Cc1cc(OC(=O)c2cccs2)cc(OC(=O)c2cccs2)c1 — higher, 99%
- Cc1cc(C)cc(NC(=O)Cn2cc(C(=O)c3cccs3)c3ccccc32)c1 — lower, 60%
- COc1ccc(NC(=O)CCN2CCN(c3cccc(Cl)c3)CC2)cc1 — lower, 67%
- Cc1ccc(CNC(=O)c2ccc(N3Cc4ccccc4Oc4ncccc43)s2)cc1 — higher, 81%
- CCCc1ccc(-c2ccc(C(=O)Oc3ccc(Br)cc3)cc2)nc1 — higher, 136%
- COc1ccccc1C(=O)Nc1cc(-c2cccc(Br)c2)nn1-c1ccccc1 — higher, 115%
- Cn1c(=O)oc2cc(S(=O)(=O)N3CCCC(C(=O)NCc4ccc(F)cc4)C3)ccc21 (configuration not stated) — higher, 131%
- Cc1cc(C)n(CCC(=O)Nc2ccc(Cl)cc2)n1 — higher, 87%
- CCOc1ccc(-c2nn(-c3ccc(F)cc3)c3c2cnc2ccc(F)cc23)cc1 — higher, 81%
- Cc1ccc(-c2nn(-c3ccccc3)c3c2cnc2ccccc23)cc1C — lower, 68%
- COc1ccc(-n2nc(-c3ccc(C)cc3)c3cnc4cc(F)c(F)cc4c32)cc1 — higher, 88%
- COc1ccc(-c2nn(-c3ccc(C)cc3)c3c2cnc2ccc(C)cc23)cc1OC — higher, 76%
- CCOc1ccc2ncc3c(-c4cccc(OC)c4)nn(-c4ccccc4)c3c2c1 — higher, 100%
- COc1ccc(-c2nn(-c3ccc(C)c(Cl)c3)c3c2cnc2cc(OC)c(OC)cc23)cc1 — higher, 94%
- Cc1ccc(-n2nc(-c3ccccc3)c3cnc4cc5c(cc4c32)OCO5)cc1C — higher, 127%
- FC(F)(F)c1ccc2c(c1)ncc1c(-c3ccccc3)nn(-c3ccccc3)c12 — higher, 125%
- O=C(Nc1ccc(F)cc1F)C1CCCN1S(=O)(=O)c1cccc2nsnc12 (configuration not stated) — higher, 94%
- COc1ccc2c(CNCCc3cccs3)c(C(=O)O)n(Cc3ccccc3C)c2c1 — higher, 94%
- CC1=C(C(=O)Nc2ccc(C)cc2C)C(c2ccc(Br)cc2)n2ncc(C(=O)Nc3cccc(C)c3)c2N1 (configuration not stated) — higher, 128%
- COc1ccc(-c2nc3ccccc3n3c(-c4cccc(C)c4)c4c(=O)n(C)c(=O)n(C)c4c23)cc1 — the same, 71%
- CC(=O)Nc1cc(-c2ccccc2)nn1Cc1cccc(Cl)c1 — lower, 57%
- COc1ccc(-c2cc(C(=O)O)n(Cc3ccccc3)n2)cc1 — higher, 76%
- O=C(O)c1cc(-c2ccccc2)nn1Cc1ccccc1 — higher, 73%
- CCOC(=O)c1cc(-c2ccc(OC)cc2)nn1Cc1ccccc1 — lower, 66%
- Cc1ccc2c(c1)cc1c(=O)n(Cc3cccc(Cl)c3)nc(C)n12 — higher, 89%
- Cc1ccc(-c2cc(C(=O)O)n(Cc3ccccc3)n2)cc1 — lower, 67%

`COc1ccc(CCN2C(=O)c3[nH]nc(-c4ccccc4O)c3C2c2ccc(OC)c(OC)c2)cc1` (configuration not stated) was tested, and the survival was 45% (active).
`COc1ccc(CCN2C(=O)c3[nH]nc(-c4ccccc4O)c3C2c2ccc(O)c(OC)c2)cc1` (configuration not stated) was tested, and the survival was 30% (active).
In the case of `COc1cccc(C2c3c(-c4ccccc4O)n[nH]c3C(=O)N2CCc2ccc(OC)c(OC)c2)c1` (configuration not stated), the survival is reported as 8% (active).
With `CCCCOC(=O)/C(C#N)=C/c1ccc(-c2cccc(C(F)(F)F)c2)o1` the survival was 46% (active).
For `CCCCOC(=O)c1ccc(NC(=O)/C(C#N)=C/c2ccc(-c3ccccc3)o2)cc1`, the survival was 32% (active).
For `CCCCOC(=O)c1ccc(NC(=O)/C(C#N)=C/c2ccc(C)o2)cc1`, the survival was 49% (active).
`Cc1ccc(NS(=O)(=O)c2ccc3[nH]c4c(c3c2)CCCCCC4)cc1C` was tested, and the survival was -1% (active).
With `COC(=O)c1ccc(NS(=O)(=O)c2ccc3[nH]c4c(c3c2)CCCC4)cc1` the survival was 6% (active).
With `O=S(=O)(NCc1ccc(F)cc1)c1ccc2[nH]c3c(c2c1)CCCC3` the survival was -1% (active).
With `COc1ccc(NS(=O)(=O)c2ccc3[nH]c4c(c3c2)CCCCCC4)cc1` the survival was -2% (active).
`Cc1ccc(C)c(N2CCN(S(=O)(=O)c3ccc4[nH]c5c(c4c3)CCCC5)CC2)c1` was tested, and the survival was -2% (active).
`Cc1cc(C(=O)c2cccs2)c(N)s1` was tested, and the survival was 33% (active).
`CCCCCc1ccc(-c2ccc(Br)cc2)nc1` was tested, and the survival was -4% (active).
With `CCc1ccc2ncc3c(-c4ccccc4)nn(-c4ccccc4)c3c2c1` the survival was 5% (active).
`COc1ccc2ncc3c(-c4ccccc4)nn(-c4ccc(C)c(C)c4)c3c2c1` was tested, and the survival was 18% (active).
`COc1cc2ncc3c(-c4ccccc4)nn(-c4ccc(C)cc4)c3c2cc1OC` was tested, and the survival was 47% (active).
In the case of `CCc1ccc(-c2nn(-c3ccc(OC)cc3)c3c2cnc2ccc(OC)cc23)cc1`, the survival is reported as 14% (active).
For `CCOC(=O)c1cc(-c2ccc(C)cc2)nn1Cc1ccccc1`, the survival was -12% (active).
For `Cc1ccc(-c2cc(N)n(Cc3cccc(Cl)c3)n2)cc1`, the survival was 55% (active).
For `CCOC(=O)c1cc(-c2ccccc2)nn1Cc1ccccc1`, the survival was -12% (active).
